Inconclusive results are not listed. Calls of active or inactive are those of the source. How the source made its calls: active means hit-call score of the fitted dose curve at least 0.9, where 1 is the maximum; inconclusive means response in the unintended direction; inactive means score below 0.9.
Target: rat Thyrotropin Releasing Hormone Receptor (TRH), Trhr (gene 25570) (UniProt Q01717)
Assay: NVS_GPCR_rTRH: NovaScreen (NVS) G Protein-Coupled Receptor Assay for rat Thyrotropin Releasing Hormone Receptor (TRH) (AID 2283329);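 further: hit means lower bound tracer signal versus DMSO baseline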
Protocol: NVS_GPCR_rTRH is a biochemical, single-readout assay that uses extracted gene-proteins from Rat forebrain membranes in a tissue-based cell-free assay. Measurements were taken 4 hours after chemical dosing in a 48-well plate.NVS_GPCR_rTRH is one of one assay component(s) measured or calculated from the NVS_GPCR_rTRH assay. It is designed to make measurements of radioligand binding, a form of binding reporter, as detected with scintillation counting signals by Filter-based radiodetection technology.Data from the assay component NVS_GPCR_rTRH was analyzed into 1 assay endpoint. This assay endpoint, NVS_GPCR_rTRH, was analyzed in the positive analysis fitting direction relative to DMSO as the negative control and baseline of activity. Using a type of binding reporter, loss-of-signal activity can be used to understand changes in the binding as they relate to the gene Trhr. Furthermore, this assay endpoint can be referred to as a primary readout, because the performed assay has only produced 1 assay endpoint. To generalize the intended target to other relatable targets, this assay endpoint is annotated to the gpcr intended target family, where the subfamily is rhodopsin-like receptor.
Binding assays used specific radioligands (tritiated, iodinated) with non-radioactive competitive displacement ligands in agonist or antagonist protocols (as indicated) and various reference compounds and inhibitors to titrate specific binding to receptors and transporters. Most enzyme assays (CYPs, kinases, phosphatases, proteases, HDACs) used recombinant protein and specific substrates (fluorescence mostly, some colorimetric and radioactive) and inhibitors, followed by a biochemical separation of substrate and product. All assays for the biochemical HTS were initially run in duplicate at a single concentration (10 uM for CYP450 assays and 25 uM for all others). […] Each assay was run with positive and negative controls, and concurrent controls on every plate. The follow-up (secondary) screen tested active chemical-pairs in concentration series, as well as a few additional assays not tested in the primary screen, some selected negative inactives, and several cases re-run in the concentration series for confirmatory purposes.

Chain of rat Thyrotropin Releasing Hormone Receptor (TRH), Trhr (gene 25570) (Q01717 whole entry, looked up): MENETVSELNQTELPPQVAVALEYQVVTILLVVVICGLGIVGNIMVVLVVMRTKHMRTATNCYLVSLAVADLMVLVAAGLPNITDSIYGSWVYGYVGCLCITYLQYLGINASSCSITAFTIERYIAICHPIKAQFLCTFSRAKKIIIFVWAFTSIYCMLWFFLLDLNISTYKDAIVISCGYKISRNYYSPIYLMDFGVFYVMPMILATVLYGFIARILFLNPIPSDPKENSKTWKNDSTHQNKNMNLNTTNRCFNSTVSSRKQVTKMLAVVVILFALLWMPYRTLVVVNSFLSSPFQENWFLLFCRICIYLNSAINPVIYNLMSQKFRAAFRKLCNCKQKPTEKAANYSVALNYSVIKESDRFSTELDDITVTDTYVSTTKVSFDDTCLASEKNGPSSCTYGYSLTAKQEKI

outcome, inactive:
COC(=O)c1c(C)cc(O)c(C)c1O
CCO[Si](C)(OCC)OCC
CCCCC/C=C\CCC=O
CCN(CCC#N)c1ccc(N=Nc2c(Cl)cc([N+](=O)[O-])cc2Cl)cc1
CCCCCCCC/C=C\CCCCCCCC(=O)OCCO
CC(=O)OC(C)C
C=C1C2CCC(C2)C1(C)C (configuration not stated)
CC/C=C\C/C=C\C/C=C\CCCCCCCC(=O)O
CCCCCCCCCCOS(=O)(=O)O
Cc1ccc(C(C)c2ccc(C)c(C)c2)cc1C
CCCCCc1ccc(Cl)cc1
CC(C)(C)c1ccc(N)cc1
CN(C)c1ccc(C(=N)c2ccc(N(C)C)cc2)cc1
CC(C)C1=CC2=CC[C@@H]3[C@](C)(CCC[C@@]3(C)C(=O)O)[C@H]2CC1
c1c[nH]cn1
CO[Si](OC)(OC)c1ccccc1
Cc1cc(C)c(C)cc1C
NC(=O)N=NC(N)=O
CCOC(=O)Cc1cccc2ccccc12
c1ccc2c(c1)ccc1cc3c(ccc4ccccc43)cc12
CC=C1CC2C=CC1C2 (configuration not stated)
NC(=O)c1ccccc1O

Source: PubChem BioAssay (EPA / NIEHS)
